Test results as given in the supplement of paper PMC10849652.
Targets with a hit are over-represented here; the source holds about 8,800 in all. About 0.5% of all pairs of compound and target were hits.

How the values were obtained:
Assay in all cases: log2 fold change, soluble protein after heating vs DMSO (PISA); higher = thermal stabilisation; K562 lysate, 10 uM; active = over 0.2 and 3.5 SD of the protein, either way, in both replicates (recomputed)
[1] = compound: C1=CC=C(C=C1)[C@H](COC2=CC3=C(C=C2)NC(=O)N3)NC(=O)C4=CC=CN(C4=O)CC5=CC(=C(C=C5)F)F
In short: (§1)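 Dounce homogenisation of K562 pellets in PBS pH 7.4 with 1 mM MgCl2 produced a crude extract, used at 1 mg/mL protein. Exposure to 10 μM compound lasted 30 min, and aliquots were then heated for 3 min across 48°C-58°C, pooled and brought to 0.5% NP-40 at 4°C. The supernatant after 21,000xg for 90 min was quantified by TMTpro 16plex LC-MS/MS with channel sums equalised. Duplicate values are given as log-two fold change in thermal stability relative to solvent controls.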

[2] = compound: CC1=C(SC2=C1C(=N[C@H](C3=NN=C(N32)C)CC(=O)N)C4=CC=C(C=C4)Cl)C
In short: as §1

[3] = compound: CC1=C2C(=CC=C1)N=C(N(C2=O)C3=CC=CC=C3C)CN4C=NC5=C(N=CN=C54)N
In short: as §1

[4] = compound: Cc1sc2c(c1C)C(c1ccc(Cl)cc1)=N[C@@H](CC(=O)OC(C)(C)C)c1nnc(C)n1-2
In short: as §1

[5] = compound: c1ccc([C@@H]2C[C@H]2NC2CCNCC2)cc1
In short: as §1

Measured: log2 fold change

PGRMC1 (UniProt O00264)
inactive: [1] 0.073 | [2] -0.038 | [3] 0.008 | [4] -0.031 | [5] -0.039

PRIM2 (UniProt P49643)
Chain of UniProt P49643 (P49643 whole entry, looked up): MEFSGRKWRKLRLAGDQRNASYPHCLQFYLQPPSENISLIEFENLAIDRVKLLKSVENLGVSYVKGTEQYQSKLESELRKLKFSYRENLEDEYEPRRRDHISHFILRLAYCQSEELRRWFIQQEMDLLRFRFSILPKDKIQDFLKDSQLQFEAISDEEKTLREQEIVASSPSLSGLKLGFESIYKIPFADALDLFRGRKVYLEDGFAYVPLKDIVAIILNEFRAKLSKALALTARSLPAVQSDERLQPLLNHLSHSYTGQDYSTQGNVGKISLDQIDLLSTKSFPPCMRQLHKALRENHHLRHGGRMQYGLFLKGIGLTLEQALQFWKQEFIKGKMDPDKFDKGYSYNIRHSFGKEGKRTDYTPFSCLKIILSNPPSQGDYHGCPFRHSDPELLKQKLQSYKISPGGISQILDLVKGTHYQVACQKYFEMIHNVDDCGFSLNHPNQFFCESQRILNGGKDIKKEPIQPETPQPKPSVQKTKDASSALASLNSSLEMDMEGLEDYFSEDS
inactive: [1] 0.004 | [2] 0.026 | [3] 0.016 | [4] 0.009 | [5] 0.028

PHKG2 (UniProt P15735)
inactive: [1] 0.039 | [2] -0.038 | [3] -0.037 | [4] -0.002 | [5] -0.022

POC5 (UniProt Q8NA72)
inactive: [1] 0.016 | [2] -0.052 | [3] 0.161 | [4] 0.17 | [5] -0.097

PPP4R2 (UniProt Q9NY27)
Chain of UniProt Q9NY27 (Q9NY27 whole entry, looked up): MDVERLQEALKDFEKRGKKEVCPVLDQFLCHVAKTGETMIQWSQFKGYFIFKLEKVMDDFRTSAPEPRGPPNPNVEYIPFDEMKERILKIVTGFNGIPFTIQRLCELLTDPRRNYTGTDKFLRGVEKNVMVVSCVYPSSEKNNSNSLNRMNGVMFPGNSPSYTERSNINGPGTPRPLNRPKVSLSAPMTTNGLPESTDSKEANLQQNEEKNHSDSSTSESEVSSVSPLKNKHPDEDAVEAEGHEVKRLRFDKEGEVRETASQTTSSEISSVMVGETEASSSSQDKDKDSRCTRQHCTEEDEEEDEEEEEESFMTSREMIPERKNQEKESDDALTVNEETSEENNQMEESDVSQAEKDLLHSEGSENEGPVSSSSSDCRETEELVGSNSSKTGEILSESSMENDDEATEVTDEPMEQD
inactive: [1] 0.019 | [2] 0.025 | [3] -0.001 | [4] -0.026 | [5] -0.009

PRIM1 (UniProt P49642)
Chain of UniProt P49642 (P49642 whole entry, looked up): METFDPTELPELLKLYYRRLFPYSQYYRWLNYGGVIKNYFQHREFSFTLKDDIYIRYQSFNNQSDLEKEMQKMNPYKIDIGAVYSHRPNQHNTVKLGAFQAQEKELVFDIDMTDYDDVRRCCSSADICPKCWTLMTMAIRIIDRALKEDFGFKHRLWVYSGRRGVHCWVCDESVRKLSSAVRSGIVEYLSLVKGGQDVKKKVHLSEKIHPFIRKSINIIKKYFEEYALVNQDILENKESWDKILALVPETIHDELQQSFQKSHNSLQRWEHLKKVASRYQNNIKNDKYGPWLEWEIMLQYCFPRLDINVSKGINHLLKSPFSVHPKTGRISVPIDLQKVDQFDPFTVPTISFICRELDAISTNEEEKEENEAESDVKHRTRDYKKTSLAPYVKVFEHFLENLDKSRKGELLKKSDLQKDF
inactive: [1] 0.009 | [2] -0.051 | [3] -0.018 | [4] -0.006 | [5] 0.047

PWP2 (UniProt Q15269)
Chain of UniProt Q15269 (Q15269 whole entry, looked up): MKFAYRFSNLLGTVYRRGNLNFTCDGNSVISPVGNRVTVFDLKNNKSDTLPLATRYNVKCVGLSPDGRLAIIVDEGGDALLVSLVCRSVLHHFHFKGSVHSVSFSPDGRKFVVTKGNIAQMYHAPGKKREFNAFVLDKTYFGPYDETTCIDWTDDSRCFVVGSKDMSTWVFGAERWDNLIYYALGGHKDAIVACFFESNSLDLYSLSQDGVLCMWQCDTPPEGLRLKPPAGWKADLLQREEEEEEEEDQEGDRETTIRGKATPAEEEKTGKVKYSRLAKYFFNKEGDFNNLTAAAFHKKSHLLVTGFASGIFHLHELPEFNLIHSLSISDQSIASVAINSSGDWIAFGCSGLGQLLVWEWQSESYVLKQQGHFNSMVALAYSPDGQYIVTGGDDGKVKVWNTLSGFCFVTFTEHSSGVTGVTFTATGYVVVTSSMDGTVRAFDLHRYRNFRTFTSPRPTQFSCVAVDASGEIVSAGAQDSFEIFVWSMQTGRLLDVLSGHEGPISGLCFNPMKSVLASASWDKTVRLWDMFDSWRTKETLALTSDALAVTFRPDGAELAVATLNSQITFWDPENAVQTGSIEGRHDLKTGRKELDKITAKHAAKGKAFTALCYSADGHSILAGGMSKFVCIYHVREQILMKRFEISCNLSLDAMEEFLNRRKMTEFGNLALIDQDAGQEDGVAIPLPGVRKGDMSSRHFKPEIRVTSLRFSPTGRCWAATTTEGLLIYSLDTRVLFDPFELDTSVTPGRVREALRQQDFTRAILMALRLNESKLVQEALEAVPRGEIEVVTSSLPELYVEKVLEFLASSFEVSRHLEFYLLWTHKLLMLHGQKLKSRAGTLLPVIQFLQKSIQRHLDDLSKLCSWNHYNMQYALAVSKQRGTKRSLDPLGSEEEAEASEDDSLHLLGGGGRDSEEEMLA
inactive: [1] -0.004 | [2] -0.042 | [3] -0.013 | [4] -0.048 | [5] 0.061

PCBP2 isoform 8 (UniProt Q15366)
Chain of UniProt Q15366 (Q15366 whole entry, looked up): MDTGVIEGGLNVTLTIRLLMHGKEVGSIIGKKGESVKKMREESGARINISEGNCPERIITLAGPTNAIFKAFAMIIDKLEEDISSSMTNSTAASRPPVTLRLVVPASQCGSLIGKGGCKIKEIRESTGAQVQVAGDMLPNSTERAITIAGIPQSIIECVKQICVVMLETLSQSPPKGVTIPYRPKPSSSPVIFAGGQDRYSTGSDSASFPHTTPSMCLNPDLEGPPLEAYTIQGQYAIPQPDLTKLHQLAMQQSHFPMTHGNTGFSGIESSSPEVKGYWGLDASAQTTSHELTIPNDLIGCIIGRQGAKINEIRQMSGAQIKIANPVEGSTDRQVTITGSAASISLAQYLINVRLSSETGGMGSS
inactive: [1] 0.098 | [2] 0.065 | [3] -0.038 | [4] -0.044 | [5] -0.101

POLA1 (UniProt P09884)
Chain of UniProt P09884 (P09884 whole entry, looked up): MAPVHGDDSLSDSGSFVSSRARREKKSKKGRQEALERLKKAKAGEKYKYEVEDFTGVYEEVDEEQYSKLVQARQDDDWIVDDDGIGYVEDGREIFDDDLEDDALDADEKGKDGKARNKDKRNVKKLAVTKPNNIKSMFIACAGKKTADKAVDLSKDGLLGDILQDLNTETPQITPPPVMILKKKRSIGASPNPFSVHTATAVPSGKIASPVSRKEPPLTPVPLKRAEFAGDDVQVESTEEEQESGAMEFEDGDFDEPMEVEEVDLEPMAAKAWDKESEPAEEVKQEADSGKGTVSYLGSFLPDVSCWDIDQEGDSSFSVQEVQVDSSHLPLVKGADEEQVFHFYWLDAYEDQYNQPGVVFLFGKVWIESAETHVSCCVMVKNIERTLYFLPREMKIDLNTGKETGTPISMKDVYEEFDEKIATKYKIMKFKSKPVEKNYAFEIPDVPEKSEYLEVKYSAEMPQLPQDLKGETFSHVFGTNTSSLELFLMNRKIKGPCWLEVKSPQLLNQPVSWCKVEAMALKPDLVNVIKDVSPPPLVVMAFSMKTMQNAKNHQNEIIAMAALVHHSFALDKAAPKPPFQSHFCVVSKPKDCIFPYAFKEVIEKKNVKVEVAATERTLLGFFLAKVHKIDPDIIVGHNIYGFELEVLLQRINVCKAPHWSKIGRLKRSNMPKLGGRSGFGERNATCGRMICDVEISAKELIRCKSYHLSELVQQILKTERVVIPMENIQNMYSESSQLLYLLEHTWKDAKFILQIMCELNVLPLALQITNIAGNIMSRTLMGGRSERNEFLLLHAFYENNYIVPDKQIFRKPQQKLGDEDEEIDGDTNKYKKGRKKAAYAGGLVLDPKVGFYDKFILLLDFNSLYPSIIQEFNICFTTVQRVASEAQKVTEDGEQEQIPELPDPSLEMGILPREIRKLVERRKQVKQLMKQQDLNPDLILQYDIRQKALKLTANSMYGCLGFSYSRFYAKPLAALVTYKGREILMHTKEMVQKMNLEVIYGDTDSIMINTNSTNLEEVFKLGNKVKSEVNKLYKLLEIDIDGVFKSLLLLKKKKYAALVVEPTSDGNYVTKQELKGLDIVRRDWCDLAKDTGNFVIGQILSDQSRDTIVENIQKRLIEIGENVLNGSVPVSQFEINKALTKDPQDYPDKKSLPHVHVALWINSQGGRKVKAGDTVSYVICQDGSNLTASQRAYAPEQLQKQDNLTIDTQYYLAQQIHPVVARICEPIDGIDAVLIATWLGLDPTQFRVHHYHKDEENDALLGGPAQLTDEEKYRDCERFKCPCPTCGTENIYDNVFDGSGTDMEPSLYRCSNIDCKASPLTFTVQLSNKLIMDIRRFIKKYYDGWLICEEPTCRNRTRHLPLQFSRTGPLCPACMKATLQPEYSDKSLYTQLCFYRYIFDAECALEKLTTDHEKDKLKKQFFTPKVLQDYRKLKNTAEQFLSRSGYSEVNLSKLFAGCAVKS
inactive: [1] 0.006 | [2] 0.01 | [3] 0.037 | [4] -0.002 | [5] 0.002

PPP2R5C isoform 2 (UniProt Q13362)
inactive: [1] -0.016 | [2] 0.224 | [3] 0.004 | [4] -0.136 | [5] 0.026

PRKAR2A (UniProt P13861)
inactive: [1] 0.009 | [2] 0.012 | [3] 0.038 | [4] -0.011 | [5] 0.027

PRKACB isoform 2 (UniProt P22694)
inactive: [1] -0.042 | [2] -0.004 | [3] -0.018 | [4] -0.009 | [5] 0.019

PXMP4 (UniProt Q9Y6I8)
inactive: [1] -0.096 | [2] -0.022 | [3] -0.026 | [4] -0.191 | [5] 0.041

PCBP2 isoform 3 (UniProt Q15366)
inactive: [1] -0.011 | [2] 0.017 | [3] -0.041 | [4] 0.061 | [5] 0.05

PITRM1 isoform 2 (UniProt Q5JRX3)
inactive: [1] 0.158 | [2] -0.193 | [3] 0.005 | [4] 0.04 | [5] 0.01

PIM1 isoform 2 (UniProt P11309)
inactive: [1] -0.115 | [2] -0.046 | [3] -0.127 | [4] -0.025 | [5] -0.191

PLA2G4B isoform 6 (UniProt P0C869)
inactive: [1] -0.003 | [2] 0.024 | [3] -0.052 | [4] 0.099 | [5] -0.019

PRRC2A (UniProt P48634)
inactive: [1] -0.047 | [2] 0.003 | [3] 0.001 | [4] 0.017 | [5] -0.02

PRPF38A (UniProt Q8NAV1)
inactive: [1] 0.034 | [2] -0.055 | [3] -0.08 | [4] -0.024 | [5] -0.133

PDE4DIP isoform 4 (UniProt Q5VU43)
inactive: [1] -0.102 | [2] 0.154 | [3] 0.018 | [4] -0.016 | [5] -0.015

PDCD6IP (UniProt Q8WUM4)
Chain of UniProt Q8WUM4 (Q8WUM4 whole entry, looked up): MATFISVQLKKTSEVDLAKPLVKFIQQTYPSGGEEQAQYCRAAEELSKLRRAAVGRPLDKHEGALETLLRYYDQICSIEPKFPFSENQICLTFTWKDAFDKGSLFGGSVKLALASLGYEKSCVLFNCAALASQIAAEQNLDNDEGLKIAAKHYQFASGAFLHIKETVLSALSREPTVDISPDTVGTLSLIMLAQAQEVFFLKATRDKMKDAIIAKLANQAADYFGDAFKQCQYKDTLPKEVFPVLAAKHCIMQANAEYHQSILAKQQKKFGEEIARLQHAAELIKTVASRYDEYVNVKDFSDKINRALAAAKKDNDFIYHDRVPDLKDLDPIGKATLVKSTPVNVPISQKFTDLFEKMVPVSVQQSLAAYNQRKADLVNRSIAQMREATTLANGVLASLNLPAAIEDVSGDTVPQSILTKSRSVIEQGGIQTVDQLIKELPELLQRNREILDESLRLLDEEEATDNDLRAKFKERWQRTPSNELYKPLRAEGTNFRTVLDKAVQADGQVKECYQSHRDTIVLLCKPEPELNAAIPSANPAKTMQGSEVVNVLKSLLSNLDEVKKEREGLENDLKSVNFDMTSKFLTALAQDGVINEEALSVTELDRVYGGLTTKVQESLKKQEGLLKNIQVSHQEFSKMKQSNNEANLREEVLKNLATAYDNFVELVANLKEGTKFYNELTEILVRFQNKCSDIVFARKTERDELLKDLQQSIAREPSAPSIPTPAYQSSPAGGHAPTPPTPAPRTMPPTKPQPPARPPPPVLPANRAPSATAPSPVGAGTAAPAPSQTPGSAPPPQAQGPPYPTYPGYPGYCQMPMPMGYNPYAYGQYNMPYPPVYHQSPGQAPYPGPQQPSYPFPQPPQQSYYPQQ
inactive: [1] -0.077 | [2] 0.086 | [3] 0.037 | [4] 0.043 | [5] 0.085

PRKD2 isoform 3 (UniProt Q9BZL6)
inactive: [1] 0.001 | [2] -0.031 | [3] 0.121 | [4] 0.02 | [5] 0.104

PDF (UniProt Q9HBH1)
inactive: [1] -0.056 | [2] -0.007 | [3] -0.024 | [4] 0.024 | [5] 0.028

PFKFB3 isoform 4 (UniProt Q16875)
inactive: [1] -0.04 | [2] 0.047 | [3] 0.057 | [4] 0.018 | [5] 0.041
